PubChem BioAssay (NCI)
Values joined by “and” are separate entries in the source; they are usually repeats but may differ in a detail not shown here. Identical values can stand only once. Compounds without any hit were thinned out: in the full panel of roughly 83,000, 20% have a hit.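 The endpoint reported here, percent growth, reads 100 for growth as untreated, 0 for no net growth and -100 for all cells dead.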 Values without a mark were called inactive. Active and inactive are the calls of the source. Rule for the calls: active = growth percent below 10; inactive = the rest.

Each molecule was assayed on MDA-MB-468 breast (assay: NCI-60 one-dose screen, 48 h (100 = growth as untreated, 0 = no growth, -100 = all killed)). Details: 10 µM unless noted.
With `N#CC(NC(=O)CCl)=C(Cl)Cl` the growth was -48.2% (active).
`C[C@]12CCC(=O)CC1CC[C@@H]1C2CC[C@@]2(C)C1CC[C@@H]2OC(=O)CC[Se][Se]CCC(=O)O[C@H]1CCC2[C@@H]3CCC4CC(=O)CC[C@]4(C)C3CC[C@@]21C` (stereo partly drawn) gave a growth of 77.5%.
In the case of `O=P1(N(CCCl)CCCl)NCCCO1` (stereo not drawn), the growth is reported as 108%.
For `COc1cc(OC)c(S(=O)(=O)N(CCCl)CCCl)cc1C(=O)/C=C/c1ccc(Cl)cc1`, the growth was 47.6%.
With `CC(C)N=C(NC(C)C)N1CC1` the growth was 118%.
`O=C1c2ccccc2C(=O)N1N1CC1c1ccccc1` (stereo not drawn) showed a growth of 104%.
`COc1cc2c(O[C@@H]3OC[C@H](O)[C@H](O)[C@H]3O)c3c(c(-c4ccc5c(c4)OCO5)c2cc1OC)C(=O)OC3` gave a growth of 59.3%.
For `COc1cc2c(cc1OC)C13CCN4CC5=CCOC6CC(=O)N2C1C6C5CC43` (stereo not drawn), the growth was 116% and 108%.
`CC(=O)C1C(=O)N(C)C(=O)N(C)C1=O` gave a growth of 104%.
For `COc1ccc(/C=C\c2cc(OC)c(OC)c(OC)c2)cc1OCC(=O)Nc1nc2ccc(F)cc2s1`, the growth was 37.3%.
For `CC(=O)Cc1ccc2c(c1)OCO2`, the growth was 103%.
`COC(=O)[C@@H](C)C[C@H](Cc1ccc(F)cc1)NC(=O)c1csc([C@@H](C[C@H](C(C)C)N(C)C(=O)[C@@H](NC(=O)[C@H]2CCCCN2C)C2CC2)OC(C)=O)n1` showed a growth of 22.5%.
Molecule `C#Cc1cccc(Nc2nc(Cl)nc3cc(NC(=O)CF)ccc23)c1` has a growth of 61.5%.
